Reference: PubChem BioAssay AID1159580 (chemical genetic matrix, 2015)
Out of some 5,500 compounds screened, about 2,000 (36%) were called active. Roughly 18% stayed inconclusive and do not appear here. No stated cut-off is given here; in the data, active means normalized growth mostly below about 0.91 (no sharp cut-off); inconclusive means no clear call, values can overlap the other calls; inactive means mostly above about 0.92. The list shows a part of the results.

Test: chemical genetic growth profiling, strain panel (AID 1159580);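 further: tested at 20 µM; growth read once vehicle control cultures reached saturation at 30 °C; 1 = growth at the plate median or of vehicle wells; lower values mean less growth of the strain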
Details: growth OD

Measured: normalized growth

CCOP(=S)(OCC)Oc1ccc2c(C)c(Cl)c(=O)oc2c1
inactive: S. cerevisiae deletion strains, locus YJR075W, strain HOC1, active compounds read low 0.945 | S. cerevisiae deletion strains, locus YKL009W, strain mrt4, active compounds read low 0.952 | S. cerevisiae deletion strains, locus YKL068W, active compounds read low 0.985 | S. cerevisiae deletion strains, locus YKL085W, strain MDH1 (second series), active compounds read low 0.982 | S. cerevisiae deletion strains, locus YKL085W, strain MDH1, active compounds read low 0.982 | S. cerevisiae deletion strains, locus YKL160W, strain elf1, active compounds read low 1 | S. cerevisiae deletion strains, locus YKL190W, strain CNB1, active compounds read low 0.983 | S. cerevisiae deletion strains, locus YKR001C, strain vps1, active compounds read low 0.981 | S. cerevisiae deletion strains, locus YKR026C, strain gcn3, active compounds read low 0.944 | S. cerevisiae deletion strains, locus YKR091W, strain srl3, active compounds read low 0.973 | S. cerevisiae deletion strains, locus YLL001W, strain dnm1, active compounds read low 0.988 | S. cerevisiae deletion strains, locus YLL026W, active compounds read low 0.946 | S. cerevisiae deletion strains, locus YLL041C, strain sdh2, active compounds read low 0.956 | S. cerevisiae deletion strains, locus YLR027C, strain aat2, active compounds read low 0.935 | S. cerevisiae deletion strains, locus YLR039C, strain RIC1, active compounds read low 0.94 | S. cerevisiae deletion strains, locus YLR058C, strain SHM2, active compounds read low 0.971 | S. cerevisiae deletion strains, locus YLR102C, strain apc9, active compounds read low 0.985 | S. cerevisiae deletion strains, locus YLR113W, strain HOG1, active compounds read low 0.936 | S. cerevisiae deletion strains, locus YLR221C, strain rsa3, active compounds read low 0.933 | S. cerevisiae deletion strains, locus YLR258W, strain gsy2, active compounds read low 0.969 | S. cerevisiae deletion strains, locus YLR262C, strain YPT6 (second series), active compounds read low 0.976 | S. cerevisiae deletion strains, locus YLR262C, strain YPT6, active compounds read low 0.929 | S. cerevisiae deletion strains, locus YLR268W, strain sec22, active compounds read low 0.965 | S. cerevisiae deletion strains, locus YLR320W, strain mms22, active compounds read low 0.914 | S. cerevisiae deletion strains, locus YLR330W, strain CHS5, active compounds read low 0.979 | S. cerevisiae deletion strains, locus YLR342W, strain FKS1 (second series), active compounds read low 1.01 | S. cerevisiae deletion strains, locus YLR342W, strain FKS1, active compounds read low 0.961 | S. cerevisiae deletion strains, locus YLR357W, strain rsc2, active compounds read low 0.972 | S. cerevisiae deletion strains, locus YLR370C, strain arc18, active compounds read low 0.944 | S. cerevisiae deletion strains, locus YLR371W, strain rom2, active compounds read low 0.993 | S. cerevisiae deletion strains, locus YLR384C, strain iki3, active compounds read low 0.983 | S. cerevisiae deletion strains, locus YLR418C, strain cdc73, active compounds read low 0.956 | S. cerevisiae deletion strains, locus YML016C, strain PPZ1, active compounds read low 0.983 | S. cerevisiae deletion strains, locus YML032C, strain rad52, active compounds read low 0.979 | S. cerevisiae deletion strains, locus YML120C, strain ndi1, active compounds read low 0.962 | S. cerevisiae deletion strains, locus YML124C, strain tub3, active compounds read low 0.986 | S. cerevisiae deletion strains, locus YMR058W, strain fet3, active compounds read low 0.957 | S. cerevisiae deletion strains, locus YMR078C, strain ctf18, active compounds read low 0.979 | S. cerevisiae deletion strains, locus YMR125W, strain sto1, active compounds read low 0.97 | S. cerevisiae deletion strains, locus YMR129W, active compounds read low 0.97 | S. cerevisiae deletion strains, locus YMR205C, strain PFK2, active compounds read low 0.955 | S. cerevisiae deletion strains, locus YMR223W, strain ubp8, active compounds read low 0.987 | S. cerevisiae deletion strains, locus YMR231W, strain pep5, active compounds read low 0.948 | S. cerevisiae deletion strains, locus YMR263W, strain SAP30, active compounds read low 0.972 | S. cerevisiae deletion strains, locus YMR307W, strain GAS1, active compounds read low 0.894 | S. cerevisiae deletion strains, locus YNL067W, strain RPL9B, active compounds read low 0.981 | S. cerevisiae deletion strains, locus YNL071W, strain lat1, active compounds read low 0.944 | S. cerevisiae deletion strains, locus YNL128W, strain TEP1, active compounds read low 0.952 | S. cerevisiae deletion strains, locus YNL153C, strain GIM3, active compounds read low 0.972 | S. cerevisiae deletion strains, locus YNL183C, strain NPR1, active compounds read low 0.974 | S. cerevisiae deletion strains, locus YNL209W, strain ssb2, active compounds read low 0.957 | S. cerevisiae deletion strains, locus YNL233W, strain BNI4, active compounds read low 0.959 | S. cerevisiae deletion strains, locus YNL248C, strain rpa49, active compounds read low 0.96 | S. cerevisiae deletion strains, locus YNL250W, strain rad50, active compounds read low 0.98 | S. cerevisiae deletion strains, locus YNL271C, strain bni1, active compounds read low 0.99 | S. cerevisiae deletion strains, locus YNL298W, strain CLA4, active compounds read low 0.979 | S. cerevisiae deletion strains, locus YNL307C, strain MCK1, active compounds read low 0.981 | S. cerevisiae deletion strains, locus YNL322C, strain KRE1 (second series), active compounds read low 0.932 | S. cerevisiae deletion strains, locus YNL322C, strain KRE1, active compounds read low 0.981 | S. cerevisiae deletion strains, locus YNR049C, strain mso1, active compounds read low 0.954 | S. cerevisiae deletion strains, locus YNR052C, strain pop2, active compounds read low 0.994 | S. cerevisiae deletion strains, locus YOL006C, strain TOP1, active compounds read low 0.884 | S. cerevisiae deletion strains, locus YOL012C, strain htz1 1.3 | S. cerevisiae deletion strains, locus YOL147C, strain pex11, active compounds read low 0.993 | S. cerevisiae deletion strains, locus YOR001W, strain rrp6, active compounds read low 0.95 | S. cerevisiae deletion strains, locus YOR061W, strain CKA2, active compounds read low 0.961 | S. cerevisiae deletion strains, locus YOR069W, strain VPS5, active compounds read low 0.979 | S. cerevisiae deletion strains, locus YOR070C, strain gyp1, active compounds read low 0.994 | S. cerevisiae deletion strains, locus YOR080W, strain dia2, active compounds read low 0.959 | S. cerevisiae deletion strains, locus YOR083W, strain WHI5, active compounds read low 0.991 | S. cerevisiae deletion strains, locus YOR106W, strain vam3, active compounds read low 0.939 | S. cerevisiae deletion strains, locus YOR136W, strain idh2, active compounds read low 0.977 | S. cerevisiae deletion strains, locus YOR144C, strain elg1, active compounds read low 0.985 | S. cerevisiae deletion strains, locus YOR184W, strain ser1, active compounds read low 0.976 | S. cerevisiae deletion strains, locus YOR231W, strain MKK1, active compounds read low 1.03 | S. cerevisiae deletion strains, locus YOR265W, strain rbl2, active compounds read low 0.94 | S. cerevisiae deletion strains, locus YOR270C, strain vph1, active compounds read low 0.904 | S. cerevisiae deletion strains, locus YOR290C, strain snf2, active compounds read low 0.928 | S. cerevisiae deletion strains, locus YOR316C, strain cot1, active compounds read low 0.971 | S. cerevisiae deletion strains, locus YPL051W, strain arl3, active compounds read low 0.963 | S. cerevisiae deletion strains, locus YPL055C, strain LGE1, active compounds read low 0.948 | S. cerevisiae deletion strains, locus YPL078C, strain atp4, active compounds read low 0.982 | S. cerevisiae deletion strains, locus YPL106C, strain sse1, active compounds read low 0.957 | S. cerevisiae deletion strains, locus YPL240C, strain hsp82, active compounds read low 0.95 | S. cerevisiae deletion strains, locus YPL241C, strain CIN2, active compounds read low 0.982 | S. cerevisiae deletion strains, locus YPL256C, strain CLN2, active compounds read low 1.03 | S. cerevisiae deletion strains, locus YPR119W, strain clb2, active compounds read low 0.983 | S. cerevisiae deletion strains, locus YPR141C, strain kar3, active compounds read low 0.951 | S. cerevisiae deletion strains, locus YPR163C, strain tif3, active compounds read low 0.987 | S. cerevisiae deletion strains, locus YPR167C, strain met16, active compounds read low 0.99 | S. cerevisiae deletion strains, strain wtn01, active compounds read low 0.989 | S. cerevisiae strains, strain wild type, active compounds read low 0.981
